From ChEMBL document CHEMBL3433997, “St. Jude Leishmania screening dataset” (2016)

molecular target: Glucose transporter (Leishmania mexicana) (UniProt O61059); assay: ST_JUDE_LEISH: Cytotoxicity at 2uM final concentration against transgenic Leishmania Mexicana promastigotes LmGT2 that are glucose transport deficient and complemented with the L. Mexicana glucose transporter 2. Activity is measured by DNA content using SYBR green in vitro; format: functional

Going from `COCCNCc1ccc(-c2ccc3c(Nc4ccc(F)cc4Cl)ccnc3c2)o1` to `Fc1ccccc1COc1ccc(Nc2ncnc3ccc(-c4nnc(C(F)(F)F)o4)cc23)cc1Cl`, the inhibition falls from 5.59% to 2.13%.

Compared with `O=C(Nc1ccc(C(=O)Oc2ccc3ccccc3c2)cc1)N[C@@H](Cc1ccc(O)cc1)C(=O)NC1CCN(Cc2ccc(O)cc2)C1` (stereo not given in full), `CC(C)c1ccc(NC(=O)N[C@H]2CCN(CCCCCNC(=O)/C=C/c3ccc(Cl)c(Cl)c3)C2)cc1` is higher in inhibition: -2.23% for the first, 2.9% for the second.

Compared with `O=C(NCC1CCN(Cc2ccc(F)cc2)C1)c1cc(-c2cccc(C(F)(F)F)c2)cs1` (stereo not given), `CC(C)c1ccc(CN2CCC(CNC(=O)c3cc(-c4cccc(C(F)(F)F)c4)cs3)C2)cc1` (stereo not given) is higher in inhibition: -6.61% for the first, 3.79% for the second.

Going from `CCOc1ccccc1C=CC(=O)Nc1ccc2nc(N3CCN(C)CC3)cc(C)c2c1` to `CC(C)(C)c1cc(C(=O)N2CCN(c3ncnc4ccsc34)CC2)n(Cc2ccccc2)n1`, the inhibition falls from 4.24% to 2.2%.

First: Cc1ccc(C(=O)N2CCc3cc4nccc(N5CCN6CCC[C@H]6C5)c4cc32)cc1
Second: O=C(NC1CC1)c1ccc(N2CCCC(COc3ccc4c(c3)CCCC4)C2)nc1 (stereo not given)
The inhibition of the first is lower: 1.55% for the first, 1.93% for the second.

Compared with `CCN1CCN(CCCNc2c3ccccc3nc3ccccc23)CC1`, `O=C(/C=C/c1ccc(Cl)c(Cl)c1)NCC(CCCN1CCC(c2c[nH]c3ccccc23)CC1)c1ccccc1` (stereo not given) is lower in inhibition: 39.1% for the first, 2.05% for the second.

Going from `COc1cc2nc(N(C)C)nc(Nc3ccc4c(cnn4Cc4ccccc4)c3)c2cc1OC` to `COc1ccccc1CNC(=O)c1nn(-c2ccc(Cl)cc2)c(=O)c2ccccc12`, the inhibition rises from 2.85% to 3.54%.

First: Cc1cc(N2CCCC2)nc(Nc2ccc(NC(=O)c3ccccc3F)cc2)n1
Second: Cc1cnc(Nc2ccccc2)nc1NCCC(=O)Nc1ccccc1
The inhibition of the first is lower: -0.95% for the first, 3.62% for the second.

Going from `COc1cccc(CN2CCCC(OC(c3ccccc3)c3ccccc3)C2)c1O` (stereo not given) to `Cc1noc(C)c1-c1cccc(C(=O)NC2CCN(CCNC(=O)C(c3ccccc3)c3ccccc3)CC2)c1`, the inhibition rises from 0.05% to 1.64%.

First: COc1ccc(CCNCCCCCCNCCCc2ccc(Cl)cc2)cc1OC
Second: CCCCCCCc1c(C)nc2cc(OC)ccc2c1O
The inhibition of the first is lower: 4.39% for the first, 7.02% for the second.

Compared with `CCN(CC)CCN(Cc1ccc(-c2ccc(Cl)cc2)cc1)C(=O)Cn1c(CCc2cccc(F)c2F)nc(=O)c2ccccc21`, `O=C(Cn1c(CCc2cccc(F)c2F)cc(=O)c2cccnc21)N(CCn1ccnc1)Cc1ccc(-c2ccc(C(F)(F)F)cc2)cc1` is higher in inhibition: -1.69% for the first, -1.45% for the second.

First: Cc1cc(NCC(c2ccccc2)c2ccccc2)nc(NCc2ccc(C(F)(F)F)cc2)n1
Second: CS(=O)(=O)c1ccccc1CNC(=O)c1ccc(-c2ccc(-c3nc4cc(C(F)(F)F)ccc4[nH]3)s2)cc1
The inhibition of the first is higher: 3.66% for the first, 0.84% for the second.

First: CCCCCN1CCCC1CNS(=O)(=O)c1ccc(C(=O)Nc2cccc(C(F)(F)F)c2)cc1 (stereo not given)
Second: O=S(=O)(NC1CCN(c2ccnc3cc(Cl)ccc23)C1)c1ccc(C(F)(F)F)cc1 (stereo not given)
The inhibition of the first is lower: 0.19% for the first, 0.45% for the second.

Compared with `Cc1cccc2nc(-c3cccc(-c4ccc(NC(=O)Nc5ccc(Cl)cc5)cc4)c3)[nH]c12`, `COC(=O)c1cccc(CNCc2cccc(-c3ccc(-c4nc5cccc(C)c5[nH]4)s3)c2)c1` is higher in inhibition: -3.06% for the first, 0.69% for the second.

Compared with `COc1ccc(CN2CCC(NCc3cccc([N+](=O)[O-])c3)CC2)cc1`, `N=C(N)c1ccc(NCc2cccc(C(=O)O)c2)cc1` is lower in inhibition: 6.36% for the first, 3.66% for the second.

First: Cc1ccc2c(=O)c3cc(C)ccc3[nH]c2c1
Second: Cc1ccnc(-n2c(C)cc(C=C3SC(=Nc4ccccc4)N(Cc4ccco4)C3=O)c2C)c1
The inhibition of the first is lower: 0.54% for the first, 4.69% for the second.

Compared with `CCc1cn2c3c(cc(C(=O)N[C@@H](Cc4ccccc4)[C@H](O)CNCCOC)cc13)N(C)S(=O)(=O)CC2`, `CCOCc1cn(CC(=O)c2ccc(-c3ccccc3)cc2)c(C)nc1=N` is lower in inhibition: 3.91% for the first, -0.84% for the second.

Going from `O=C(/C=C/c1ccc(Cl)c(Cl)c1)NCCCCCN1CCC(C(=O)Nc2ccc(Cl)c(Cl)c2)CC1` to `COc1cc2c(C3CCN(CC4CCN(C(=O)/C=C/c5ccc(Cl)c(Cl)c5)CC4)CC3)c[nH]c2cn1`, the inhibition falls from 2.34% to -0.88%.

First: C=CCN(C(=O)c1ccc(Cl)c([N+](=O)[O-])c1)c1nc(-c2ccccc2)cs1
Second: CC(=O)Nc1cccc(C(=O)Nc2cccc(-c3ccc(-c4nc5cc(F)ccc5[nH]4)s3)c2)c1
The inhibition of the first is higher: 7.89% for the first, 0.19% for the second.

Going from `CCN(CCCN1CCCCC1)c1cc(C)nc(Nc2ccc(Cl)c(C(F)(F)F)c2)n1` to `Cc1ccc2c(OCCN3CCC(Cc4cc5c(cc4F)OCC(=O)N5)CC3)cc(F)cc2n1`, the inhibition rises from -1.78% to 3.85%.
